An excerpt weighted towards active compounds, which were near 8.7% of everything screened.
Vaccinia mCherry = qHTS for Stage-Specific Inhibitors of Vaccinia Orthopoxvirus: mCherry Reporter Primary qHTS; Vaccinia virus mCherry reporter infection, fluorescence; Potency, µM (series often up to 36.5 µM), for the others: top-dose activity change, negative = inhibition, most hits filed as inhibitors; 310,000 tested, 0.63% active; calls by dose curve; tested in A549 cells; note: nearly all actives have a fitted effect of over 35% in size
Pf growth 96h = Primary qHTS for delayed death inhibitors of the malarial parasite plastid, 96 hour incubation. P. falciparum luciferase reporter growth, 96 h. Potency, µM (series often up to 28.7 µM), for inactives: top-dose activity change, negative = inhibition, usual class: inhibitors. 320,000 tested, 6.9% active
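Delayed-death screen, second-generation endpoint: infected erythrocytes, 2% hematocrit, 0.05% parasitemia final; 96 hours at 37 C, 5% CO2; luciferase detection reagent; luminescence decrease equals reduced growth.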
Vaccinia Venus = qHTS for Stage-Specific Inhibitors of Vaccinia Orthopoxvirus: Venus Reporter Primary qHTS | Vaccinia virus Venus reporter expression, fluorescence | Potency, µM (series often up to 36.5 µM), for the others: top-dose activity change, negative = inhibition, hits mostly inhibitors | 330,000 tested, 0.46% active | AID 720580, 2013; calls by dose curve; tested in A549 cells; note: nearly all actives have a fitted effect of over 30% in size
AMA1 RON2 block = qHTS for Inhibitors of AMA1-RON; Towards Development of Antimalarial Drug Lead: Primary Screen; 360,000 tested, 0.2% active; Plasmodium falciparum AMA1 (3D7) - RON2 peptide interaction; AlphaScreen AMA1-biotinylated RON2 peptide binding; Potency, µM (series often up to 58.2 µM), for the others: at the highest dose activity change, negative = inhibition, hits mostly inhibitors; AID 720542, 2013;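 note: 0% = vehicle wells and -100% = peptide control; nearly all actives have a fitted effect of over 45% in size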
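AMA1 (3D7) with his tag at 25 nM final met compounds first, then biotinylated RON2 peptide at 25 nM; detection used donor plus acceptor beads, 10 µg/mL apiece, read by AlphaScreen after 30 min at room temperature.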
Pf growth 48h = Primary qHTS for delayed death inhibitors of the malarial parasite plastid, 48 hour incubation | P. falciparum luciferase growth in erythrocytes, 48 h | Potency, µM (doses to about 28.7 µM), for inactives: top-dose activity change, negative = inhibition, most hits filed as inhibitors | 310,000 tested, 5.9% active | AID 504832, 2011
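Read-out is firefly luciferase luminescence from an integrated reporter in P. falciparum, so falling signal marks reduced parasite growth. Infected erythrocytes were at 2% hematocrit and 0.1% parasitemia (final) in Albumax-supplemented RPMI 1640.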
The depositor's hits bear a star; i = inactive; ? = inconclusive; nt = not tested or not shown; [ ] = another dose, or the depositor's remark. Unless noted, calls come from the whole dose curve; as a rule, active = well fitted curve in the direction sought with a large enough effect; inconclusive = small, poorly fitted or top-dose-only effect, or another doubt; inactive = no such curve, though single readings can be large; an effect the other way counts as inactive or inconclusive. Unless noted, % is set by controls: 0 for no effect and ±100 for the full control effect; potency is the fitted concentration of half-maximal effect.

SMILES | Vaccinia mCherry | Pf growth 96h | Vaccinia Venus | AMA1 RON2 block | Pf growth 48h
Cc1ccc(C)c(OCC(O)CN2CCc3ccccc3C2)c1C (centres undefined) | nt | 12µM* | nt | -6% | 9.3µM*
CC(=O)SC1CC(=O)N(c2ccc(C(C)(C)C)cc2)C1=O (centres undefined) | -2%[7.34 µM] | 36% | 0%[7.34 µM] | 11% | 24%
COc1ccc(N(CC(=O)NCc2ccccc2)C(=O)CCC(=O)Nc2cc(C)ccn2)c(OC)c1 | -3% | 0.47µM* | -20% | -9% | 1.7µM*
OCC1CCCN(Cc2cn(Cc3ccccc3)nc2-c2cc3ccccc3o2)C1 (centres undefined) | -23% | -21% | -26% | 8% | 15µM*
Cc1ccc(C(=O)Nc2cccc(NC(=O)c3cccs3)c2)c(C)c1 | nt | 12µM* | nt | -5% | ?
COC(=O)[C@@]1(Cc2ccc(F)cc2)[C@H]2c3cc(C(=O)N(C)C)n(Cc4ccc(C)o4)c3C[C@H]2CN1C(=O)c1ccccc1 | -10% | nt | -1% | -19% | nt
C[C@@H]1CN([C@H](C)CO)C(=O)Cc2cc(NC(=O)Nc3ccccc3)ccc2O[C@@H]1CN(C)Cc1ccc2c(c1)OCO2 | ? | nt | 28µM* | 5% | nt
COc1cc2c(c(OC)c1OC)-c1c(cc3c(c1OC)OCO3)[C@@H](OC(C)=O)[C@H](C)[C@H](C)C2 | -5% | 10µM* | -15% | -5% | 13µM*
S=C(NCCc1ccccc1)N1CCCC1 | -4% | nt | 3% | 4% | nt
CCN(CC)C(=O)COc1ccc(/C=C(\C#N)S(=O)(=O)c2ccccc2)cc1OC | nt | 9.3µM* | nt | -9% | 1%
CCCN1CNc2c(c(=O)[nH]c(=S)n2CCCc2ccccc2)C1 | 0% | nt | -12% | nt | nt
Cc1nn(Cc2ccccc2)c(C)c1NC(=O)CSc1n[nH]c(C)c1[N+](=O)[O-] | -13% | 22% | -15% | -2% | ?
CSc1cccc(NS(=O)(=O)c2ccc(-c3coc(C)n3)cc2)c1 | -24% | 4.7µM* | -18% | 14% | -7%
CCn1ccnc1CN1CCc2c([nH]c3ccccc23)C1CC(C)C (centres undefined) | nt | ? | nt | 5% | ?
COc1ccc(C(=O)C=Cc2ccc(OCc3ccccc3)c(OC)c2)cc1OC | ? | nt | 11µM* | -6% | nt
Cc1cc(C)c(NC(=S)N(CCc2ccncc2)C(C)C)c(C)c1 | nt | -7% | nt | 9% | 10µM*
Nc1cccc(-c2c[nH]c3ncc(-c4cccnc4)cc23)c1 | ? | nt | 10µM* | -26% | nt
Cc1ncc2c(c1CNS(=O)(=O)N(C)C)CCN(C(=O)/C=C/c1ccccc1F)C2 | -19% | nt | -9% | nt | nt
COc1cc(C(=O)N/N=C(\Cc2ncc[nH]2)c2ccccc2)cc(OC)c1OC | ? | -78% | ? | 59% | ?
COc1cc(NS(=O)(=O)c2ccc(NC(=S)NC(=O)c3sc4ccccc4c3Cl)cc2)nc(OC)n1 | i | 12µM* | -3% | 1% | 30%
c1ccc(C2CC(c3ccccc3)C(c3ccccc3)N2)cc1 (centres undefined) | -10% | 9.3µM* | -3% | 9% | -5%
COc1ccc(CNc2nc(-c3ccc(OC)c(OC)c3)cc(C(F)(F)F)n2)cc1 | -21% | nt | -5% | nt | nt
CC(=O)c1ccc(N2CCN(C(=O)CS(=O)(=O)c3cccc4nsnc34)CC2)cc1 | -5% | nt | -16% | nt | nt
COc1cc(OC)c(CN2CCC(CO)(CCOc3ccccc3)CC2)c(OC)c1 | i | 0% | -17% | -12% | ?
CCN(CC)c1ccc(NC(=O)CN2CCN(CC(=O)Nc3ccc(F)cc3)CC2)cc1 | nt | 2.6µM* | -6% | -25% | ?
SMILES | Vaccinia mCherry | Pf growth 96h | Vaccinia Venus | AMA1 RON2 block | Pf growth 48h
COc1ccc(NC(=O)c2c(-c3ccc(C)cc3)nnc3ccccc23)cc1OC | -13% | nt | -7% | nt | nt
COc1cc(NC(=O)Cn2ncc3c([nH]c4ccc(C)cc43)c2=O)cc(OC)c1OC | -8% | nt | -8% | nt | nt
O=C(Cc1cn(Cc2cccc(Cl)c2)c2ccccc12)N1CCCC1 | -25% | ? | -12% | -20% | 0%
Cc1ccc(N(Cc2cccs2)C(=O)C(C)Oc2ccc(Cl)c(C)c2)cc1 (centres undefined) | -9% | nt | -14% | nt | nt
COc1ccc(-c2nnc3ccc(SC)nn23)cc1 | -15% | 4.7µM* | -7% | 20% | 71%
CC(OC(=O)c1ccc(NS(=O)(=O)c2ccc3[nH]c(=O)[nH]c3c2)cc1)C(=O)Nc1ccc(Cl)cc1 (centres undefined) | -3% | 0.59µM* | -10% | -10% | 0.83µM*
COCC(=O)N1CCC(Oc2ccc(C(=O)NCc3cc(C)no3)cc2)CC1 | nt | 4.1µM* | nt | 18% | 8%
COc1ccc(CCNC(=O)CCCn2c(=O)c3ccccc3n(CC(=O)Nc3cccc(C)c3)c2=O)cc1OC | 1% | nt | -4% | nt | nt
Cc1cccc(NC(=O)c2cc(-c3c(C)cc(C)cc3O)n[nH]2)c1 | -13% | 15µM* | -9% | 21% | 0%
Cc1cccn2c(=O)cc(COc3ccc(NC(=O)COc4ccc(F)cc4)cc3)nc12 | -19% | nt | -17% | nt | nt
Cc1nc2c(C(=O)NCc3ccc4c(c3)OCO4)cnn2c(C)c1Cc1ccc(F)cc1Cl | nt | 13µM* | nt | -1% | ?
c1ccc(Nc2c(-c3c[nH]c4ccccc34)nc3ccccn23)cc1 | -3% | nt | -8% | nt | nt
O=C(Nc1ccc(CN2CCOCC2)cc1)c1ccc(Cl)cc1Cl | nt | 13% | nt | 0% | -32%
O=C(O)/C=C/C(=O)Nc1ccc(S(=O)(=O)Nc2nccs2)cc1 | 0% | 1.7µM* | -5% | -7% | 41%
NC(=O)c1ccc(NC(=S)NCc2ccco2)cc1 | -15% | 12µM* | 1% | -5% | 21%
CCOC(=O)c1cc2occc2n1CC(=O)N1CCCc2ccccc21 | -25% | i | -11% | -17% | 9.3µM*
Cc1ccccc1C(=O)Oc1cc(-c2ccc3c(c2)OCO3)cc(=O)c2c(C)oc(C)c12 | 3% | nt | 60% | nt | nt
COC(=O)c1[nH]c2ccc(C)cc2c1NC(=O)CCN1CCN(C2CCCCC2)CC1 | nt | nt | nt | nt | -20%
Cc1nc2nc(CNC(=O)c3cccc(F)c3)nn2c(C)c1CCC(=O)Nc1cccc(Cl)c1 | 5% | nt | -9% | nt | nt
Nc1ccc(C23CC4CC(CC(CO)(C4)C2)C3)cc1 | nt | ? | nt | -3% | -4%
Cc1cc2c3c(c1)C(C)(c1ccccc1)CC(C)(C)N3C(=O)C21C(C#N)=C(N)OC2=C1C(=O)CC(C)(C)C2 (centres undefined) | nt | 1.9µM* | nt | -5% | nt
COc1ccc(CC2(CO)CCN(Cc3cccc4nccnc34)CC2)cc1 | 5% | ? | 2% | 8% | -5%
O=C(Nc1cccc(-n2cnnn2)c1)c1cc(Cl)nc(Cl)c1 | nt | 4.7µM* | nt | -2% | 9.3µM*
COc1ccccc1CNS(=O)(=O)c1ccc(-n2cnnn2)c(OC)c1 | -23% | 9.3µM* | 4% | 3% | 6%
COc1ccc(S(=O)(=O)N2CCN(CC(=O)Nc3cccc(OC)c3)CC2)cc1 | nt | 13µM* | nt | 0% | -12%

Assay outcomes as filed in PubChem BioAssay.
